Consider 13 molecules from PubChem BioAssay.

A number with no mark means an inactive call. No rule for the calls is given here.

The nature of this assay: blockers of DNA damage checkpoint Chk1 activation – imaging, HeLa, hydroxyurea, phospho-Chk1 nuclear intensity, primary screen (AID 1187). Also: test concentration not given here. To be noted: hydroxyurea-induced phospho-Chk1 immunofluorescence imaging, higher = more signal.
As for `COc1ccccc1CN1C(=O)c2ccccc2[C@](Cc2ccccc2I)(C(=O)NCC(C)C)[C@@H]1c1ccc(CO)cc1`, the z-score is -0.208.
Under `C[N+](C)(C)CCCC[C@@H]1NC(=O)[C@@H]2C[C@H](C(=O)NCc3ccc(F)cc3)[C@H](c3ccc(O)cc3)N2C1=O` stands 0.0892; under `CN1C(=O)C2C(C1=O)C1C=C(CCCO)C2C(C2CC2)N1Cc1cccc(OC(F)(F)F)c1` (stereo not drawn), -0.0667.
Take `COC(=O)[C@@]1(Cc2ccccc2)[C@H]2c3cc(C(=O)N(C)C)n(Cc4ccc(S(C)(=O)=O)cc4)c3C[C@H]2CN1C(=O)c1ccccc1`: the z-score was 0.38.
Under `O=C1c2ccccc2[C@@]2(Cc3ccccc3N(Cc3ccccc3)C2=O)[C@H](c2ccc(CO)cc2)N1Cc1ccccc1Cl` stands 0; under `O=C1C[C@@](C(=O)NCc2ccccc2)(c2ccc([N+](=O)[O-])cc2)[C@@H](c2ccc(CO)cc2)N1C1CCCCC1`, -0.0661; under `CC(C)c1nc2cc(Br)ccc2c(=O)o1`, 0.0785.
With `CCOC(=O)C1=CCC(c2cc3ccccc3[nH]2)N(CCN2CC(C(=O)OCC)=CCC2c2cc3ccccc3[nH]2)C1` (stereo not drawn), the z-score was -0.497.
For `O=C(NC1CC1)[C@@H]1c2ccccc2C(=O)N(CC23CC4CC(CC(C4)C2)C3)[C@H]1c1ccc(CO)cc1`, the z-score is 0.169.
Under `N#Cc1ccc(NN2C(C(O)C3CC=CCC3)C=CC3C(=O)N(c4ccccc4)C(=O)C32)cc1` (stereo not drawn) stands 0.22; under `O=C(NCC(O)CO)C1N=C(c2ccc(OCCCO)cc2)N(c2ccccc2)O1` (stereo not drawn), -0.257; under `CCCC[C@H]1OB(O)C[C@H]2C1=C(COc1ccccc1)C[C@H]1C(=O)C=CC(=O)[C@H]12`, -0.274.
With `COCCn1c(C(=O)N(C)C)cc2c1C[C@H]1CN(C(=O)c3ccccc3)[C@@](Cc3ccc(OC)cc3)(C(=O)OC)[C@@H]21`, the z-score was 0.542.
